Assay results as given in PubChem BioAssay AID624086 (Broad Institute, 2012).
Active and inactive are the calls of the source.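 The calls were made as follows: active = fitted half-maximal effect concentration at or below the top concentration tested; inactive = the rest.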

Test: TCF/LEF luciferase signal increase in HEK293T – cell-based, firefly luciferase, dry powder, orthogonal assay for GSK3b inhibitor project, dose response (AID 624086)
Details: HEK293T TCF/LEF firefly luciferase reporter, 24 h; series mostly up to 26 µM; activity change, negative = inhibition: at the top concentration

Row | SMILES | activity change, negative = inhibition
1 | Cc1[nH]nc2c1C(C1CCCCC1)C1=C(CC(C)(C)CC1=O)N2 (configuration not stated) | -0.188% (inactive)
2 | COc1ccccc1[C@@H]1C2=C(CC(C)(C)CC2=O)Nc2n[nH]c(C)c21 | -0.562% (inactive)
3 | CC1(C)CC(=O)C2=C(C1)Nc1n[nH]c(C(F)(F)F)c1C2c1c(F)cccc1F (configuration not stated) | -2.81% (inactive)
4 | O/N=C/c1cn(-c2ccccc2)nc1-c1ccc(F)cc1 | -4.44% (inactive)
5 | CC(C)COc1ccc(-c2nn(-c3ccccc3)cc2/C=N/O)cc1 | 0% (inactive)
6 | COc1ccccc1C1C2=C(CC(C)(C)CC2=O)Nc2n[nH]c(-c3ccccc3)c21 (configuration not stated) | 0.194% (inactive)
7 | Cc1ccccc1C1C2=C(CC(C)(C)CC2=O)Nc2n[nH]c(C)c21 (configuration not stated) | -2.29% (inactive)
8 | Cc1[nH]nc2c1C(c1ccc(F)cc1Cl)C1=C(CC(C)(C)CC1=O)N2 (configuration not stated) | 0.588% (inactive)
9 | Cc1[nH]nc2c1C(c1ccn[nH]1)C1=C(CC(C)(C)CC1=O)N2 (configuration not stated) | 0.588% (inactive)
10 | Cc1[nH]nc2c1C(c1ccc(F)cc1)C1=C(CC(C)(C)CC1=O)N2 (configuration not stated) | 0% (inactive)
11 | COc1ccccc1C1C(C(C)=O)=C(C)Nc2n[nH]c(C)c21 (configuration not stated) | -1.13% (inactive)
12 | Cc1[nH]nc2c1C(C)(c1ccccc1)C1=C(CC(C)(C)CC1=O)N2 (configuration not stated) | -14.4% (inactive)
13 | O/N=C/c1cn(-c2ccccc2)nc1-c1ccc(Cl)cc1 | 0% (inactive)
14 | CC1(C)CC(=O)/C(=C\c2cccc(F)c2C(F)(F)F)C(=Nc2cc(C(F)(F)F)[nH]n2)C1 | 3.06% (inactive)
15 | O/N=C/c1cn(-c2ccccc2)nc1-c1ccc2c(c1)OCCO2 | 0.588% (inactive)
16 | Cc1[nH]nc2c1C(c1ccc(C#N)cc1)C1=C(CC(C)(C)CC1=O)N2 (configuration not stated) | 3.06% (inactive)
17 | Cc1[nH]nc2c1C(c1cccnc1)C1=C(CC(C)(C)CC1=O)N2 (configuration not stated) | -11.7% (inactive)
